Data reported in PubChem BioAssay (NCI).
The panel holds about 83,000 compounds, 20% with a hit somewhere; the sample as a whole holds those more often.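 Cell lines were cultured in 96-well plates, exposed to a single compound concentration, and assessed for percent growth 48 hours later.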 Unmarked numbers belong to inactive results. Active and inactive are the calls of the source. How the source made its calls: active means growth percent below 10; inactive means the rest.

Assays:
Assay in all cases: NCI-60 one-dose screen, 48 h (100 = growth as untreated, 0 = no growth, -100 = all killed)
Details in all cases: 10 µM unless noted
[1] = tested on: HCT-15 colon
[2] = tested on: HT29 colon
[3] = tested on: SNB-75 CNS
[4] = tested on: SNB-19 CNS
[5] = tested on: U251 CNS
[6] = tested on: PC-3 prostate
[7] = tested on: SK-MEL-5 melanoma
[8] = tested on: UACC-62 melanoma
[9] = tested on: LOX IMVI melanoma
[10] = tested on: SK-MEL-28 melanoma
[11] = tested on: SK-MEL-2 melanoma
[12] = tested on: EKVX NSCLC
[13] = tested on: SN12C renal
[14] = tested on: UO-31 renal
[15] = tested on: TK-10 renal
[16] = tested on: ACHN renal
[17] = tested on: CAKI-1 renal
[18] = tested on: A498 renal
[19] = tested on: CCRF-CEM leukemia
[20] = tested on: MOLT-4 leukemia

SMILES	growth [1]	growth [2]	growth [3]	growth [4]	growth [5]	growth [6]	growth [7]	growth [8]	growth [9]	growth [10]	growth [11]	growth [12]	growth [13]	growth [14]	growth [15]	growth [16]	growth [17]	growth [18]	growth [19]	growth [20]
COc1cnc2c(c1)C(=O)c1c-2n(CCCN2CCCC2)c(=O)c2cc(Cl)ccc12	39.4%	-72.8% (active)	19.2%	28.7%	20.1%	20.4%	14.7%	21.1%	12.5%	85.1%	65.2%	46.6%	27.5%	15.9%	39.4%	7.7% (active)	42.4%	-9.2% (active)	-38.1% (active)	-24.4% (active)
CCN(CC)CC(=O)Nc1c(C)cc(C(=O)NN)cc1C	103%	96.1%	84.9%	97.3%	97.5%	101%	102%	97.6%	94.3%	106%	117%	102%	98.3%	84.7%	102%	107%	95.8%	99.7%	114%	85.2%
O=C(Nc1ccncc1)C(=O)c1cn(S(=O)(=O)c2cccc(Cl)c2F)c2ccccc12	50%	50%	80.7%	82.7%	73.6%	75.8%	57.5%	57%	51.3%	95.1%	60.6%	59.2%	82.9%	56.9%	112%	101%	68.3%	72%	66.4%	60.2%
CNC1=C([N+](=O)[O-])C(c2ccccc2O)C(C#N)=C(c2cccs2)O1 (stereo not given)	88.5%	105%	84.2%	102%	91.5%	97.7%	97%	89.3%	87.3%	93.3%	74.2%	97.2%	98.2%	70.5%	100%	94.8%	78%	110%	85.4%	88.6%
CNCCCn1c2c(c3ccc(Cl)cc3c1=O)C(=O)c1cc(OC)cnc1-2	-57.6% (active)	-80.5% (active)	14.7%	28.3%	-86.5% (active)	38.6%	32.4%	11%	-83.7% (active)	72.2%	77.3%	63.8%	39.7%	33.4%	54.2%	19.8%	35.3%	20.5%	-22.5% (active)	-29.9% (active)
O=C1N(Cc2ccccc2Cl)c2ccccc2C12NN=C(c1ccccc1)S2 (stereo not given)	35.3%	107%	71.8%	53%	36.1%	45.1%	53.3%	58.6%	42.3%	78.6%	91.3%	58.1%	64.1%	54.2%	105%	59.4%	47.4%	52.8%	57.3%	53.6%
Clc1ccc(-c2cnc3nonc3n2)s1	54.4%	83%	102%	91.4%	87.9%	51.8%	24.5%	54.9%	36.5%	94.4%	93.6%	107%	92.6%	64%	103%	81.9%	94.1%	93.9%	11.3%	47.2%
COc1ccc(/C=C(\C#N)c2cc(OC)c(OC)c(OC)c2)cc1	15.2%	6.29% (active)	30.3%	43%	15.4%	28%	-37.4% (active)	36.2%	27%	56.6%	64.7%	54.7%	27.9%	28.5%	74.1%	24.7%	41.4%	7.06% (active)	14.9%	8.39% (active)
CN(C)CCCn1c(=O)c2cc([N+](=O)[O-])ccc2c2cnc3[nH]ccc3c21	48%	16.2%	49.5%	53.5%	57.4%	48.4%	69.4%	74.6%	38.5%	104%	53.7%	62.2%	47%	33.1%	50.5%	27.9%	79.5%	39.5%	-26.4% (active)	8.62% (active)
COc1cc2ncnc(Nc3ccc(S(=O)(=O)Nc4nccs4)cc3)c2cc1OCCCN1CCOCC1	104%	106%	95.1%	104%	100%	99%	108%	98.7%	97.2%	109%	99.2%	111%	98%	83.6%	103%	103%	91.7%	115%	105%	105%
COc1cc(Nc2ncccc2/C=C/C(=O)c2cc(OC)c(OC)c(OC)c2)cc(OC)c1OC	74.2%	67.8%	67.9%	80.2%	50.8%	74.1%	53.9%	65.8%	17.1%	90.5%	78.3%	90.5%	79.3%	65.6%	121%	76.1%	72%	84.9%	40.8%	70.9%
c1ccc(-c2nnn(-c3ccccc3)n2)cc1	114%	104%	90.4%	101%	99.1%	103%	104%	94.1%	116%	110%	94.7%	93.2%	103%	81.3%	147%	105%	92.9%	119%	95.2%	91.2%
Nc1c(C(=O)Nc2cccc(Cl)c2)sc2nc3c(cc12)C(=O)CCC3	32.4%	23.9%	25.9%	38.2%	46.4%	29.1%	27.2%	43.7%	46.1%	51.4%	69.7%	58.2%	54.4%	57.1%	65%	54.2%	40.3%	49.3%	13.5%	57.1%
c1cc2c(cc1-c1cnc3nonc3n1)OCO2	57.1%	109%	96.8%	92.6%	94.2%	56.8%	91.2%	66%	84.9%	104%	115%	93.4%	103%	87.9%	105%	73.3%	84.4%	86.9%	46%	80.3%
COc1ccc(/C=C/C(=O)CCC(=O)O)cc1OC	115%	101%	90.5%	111%	107%	111%	109%	110%	99.7%	112%	97.5%	109%	101%	83.3%	104%	108%	95.5%	121%	95.6%	102%
